# Rows were chosen to be rich in hits. Some 7.9% of all compounds tested hit in one or more screens of this group.
# LASV entry inh: inhibitors of Lassa virus binding or cell entry; Lassa virus pseudotype entry inhibition, cell reporter; Potency, µM (series often up to 37.9 µM), for inactives: top-dose activity change, negative = inhibition, most hits filed as inhibitors; actives 1.2% (n = 300,000); calls by dose curve; tested in HEK293 cells; note: potency is the fitted concentration of half-maximal effect; nearly all actives have a fitted effect of over 50% in size
# FMDV antiviral: antivirals against foot and mouth disease virus; FMDV antiviral cell-based qHTS; Potency, µM (series often up to 57.9 µM), for the others: top-dose activity change, negative = inhibition, hits mostly inhibitors; actives 1.2% (n = 410,000); calls by dose curve; tested in HEK293T cells; note: read-out not given here; potency is the fitted concentration of half-maximal effect; nearly all actives have a fitted effect of over 45% in size
# HCMV inh: blocks human cytomegalovirus replication; HFF cells, HCMV-luciferase reporter, 72 h; hits give low values; activity change, negative = inhibition, % at 57.5 µM; actives 4.5% (n = 410,000); AID 1259415; in the data active = activity change below about -60%; inconclusive = no clear call, values can overlap the other calls; inactive = above about -39%
#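 Screen run at 2 compound doses on HFFs infected with reporter HCMV, MOI 1 PFU/cell. Luciferase activity from cell lysates at 72 h post infection gave inhibition relative to buffer-only and Salinomycin wells.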
# HCV inhibitor: HCV inhibition | Huh7.5.1 HCVcc-Cre infection, luciferase reporter, 44 h | Potency, µM (top dose mostly 41.8 µM), without a hit: at the top dose activity change, negative = inhibition, actives largely listed as inhibitors | actives 3.4% (n = 340,000) | AID 651820; active = well fitted inhibition curve with a large enough effect; inconclusive = small, poorly fitted or top-dose-only effect, or another doubt; inactive = no such curve, though single readings can be large or run the other way; note: potency is the fitted concentration of half-maximal effect
#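 Seed cells (1,000/well) for 4 h; treat with compound and infect with HCVcc-Cre, moi about 0.5. Incubate 44 h, then detect luciferase activity.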
# MARV entry inh: Marburg virus entry inhibition. Marburg virus pseudotyped entry inhibition, cell reporter. Potency, µM (titrated, usually from 37.8 µM), for inactives: at the top dose activity change, negative = inhibition, usual class: inhibitors. actives 1.8% (n = 300,000); calls by dose curve; tested in HEK293 cells; note: potency is the fitted concentration of half-maximal effect
# Starred values were filed as active, the others as inactive; ? = inconclusive; / = not tested or not shown; ! = not confirmed by another sample; [ ] = remark or other dose. % is set by controls: 0 for no effect and ±100 for the full control effect.
SMILES,LASV entry inh,FMDV antiviral,HCMV inh,HCV inhibitor,MARV entry inh
Cc1ccc2[nH]c3c(c2c1)CN(C(=O)CN1CCN(C(=O)c2ccco2)CC1)CC3,/,/,7.3,/,/
Cc1cccc(-c2nc3scc(CCNS(=O)(=O)c4ccc(F)c(C(F)(F)F)c4)n3n2)c1,-16.0%[46.1 µM],52.7%,-5.1,/,/
CC(C)Oc1ccc(CN=C(N)N=C(N)N)cc1Cl,16.2%,?,-74.6*,?,0.1%[46.1 µM]
Cc1cc(C)n(/N=C/c2cccs2)c(=O)c1C#N,-1.4%,-15.0%,-76.2*,9.5%,14.7%
Fc1ccc(NC2=NCCCCC2)cc1,/,-6.4%,-7.3,-5.0%,-5.0%[46.1 µM]
Cc1ccccc1NC(=O)N[C@H]1CC[C@@]23CCCN2C(=O)CCC[C@H]3C1Cc1ccccc1 (some centres undefined),/,/,10.2,/,/
COc1ccc(CCn2c(=N)c(C(=O)NCC3CCCO3)cc3c(=O)n4ccccc4nc32)cc1OC (centres undefined),/,-1.9%,-110.1*,-17.3%,/
Cc1ccc(C)c(N2CCN(C(=O)C34CC5CC(C3)CC(n3nnc(C)n3)(C5)C4)CC2)c1,?,?,-38.0,17.8µM*,?
Oc1ccc(C[C@H]2CNC(=S)N2CC2CCCN2C[C@H](Cc2ccccc2)N2C[C@H](Cc3ccc(O)cc3)N(CCc3ccccc3)C2=S)cc1 (some centres undefined),/,0.0%,?,2.24µM*,/
O=C(COc1coc(CN2CCN(c3ccccc3)CC2)cc1=O)Nc1ccc(F)cc1,-21.0%,-21.5%,-83.3*,?,17.3%
CCc1ccc2nc(N(CCCN(C)C)C(=O)c3ccc(S(=O)(=O)N4CCCc5ccccc54)cc3)sc2c1,12.6µM*,?,-89.2*,?,?
CN(C)c1ccc(N/C=C/C(=O)c2ccco2)cc1,?,-81.9%,50.5,-12.8%,3.66µM*
COc1ccc(-c2csc(NC(=O)c3ccc(OCC(=O)N4CCOCC4)c(OC)c3)n2)cc1OC,?,14.1µM*,-82.5*,?,11.2µM*
Cc1ccc(-n2ncc3c(NC4CCCCC4)ncnc32)cc1Cl,6.5%[46.1 µM],?,?,/,/
O=S1(=O)C=C(Sc2nc3cc(Cl)ccc3o2)c2ccccc21,?,28.2µM*,/,7.94µM*,7.94µM*
COc1cccc(/C(C#N)=C/c2c(-c3ccc(Cl)cc3)nc3c(C)cccn23)c1,?,-14.1%,?,11.2µM*,?
Fc1ccc(-c2nc3cnccn3c2NC2CCCC2)cc1,/,-26.1%,-18.8,14.1µM*,/
CN1/C(=C\C(=O)CSc2nnc(N)s2)C(C)(C)c2ccccc21,?,?,?,-8.1%,?
Cc1nc2ccccc2c(=O)n1/N=C/c1ccc2ccccc2c1O,/,?,-82.4*,-26.3%,/
CCOC(=O)c1cccc(NC(=O)CCc2c(C)nc3c4cccnc4nn3c2C)c1,10.6%[46.1 µM],?,-6.4,/,-14.0%[46.1 µM]
Cc1cccc(-c2nc(C(N)=O)c3c(n2)n(-c2ccc4c(c2)OCO4)c(=O)n3C)c1,-22.9%[46.1 µM],-5.7%,7.3,/,?
COc1ccc(CNC(=O)C2=C(C)C(=O)OC23CCCCC3)cc1,-4.9%[46.1 µM],3.4%,36.2,/,/
CCOC(=O)c1c(C)nc2sc(C(=O)Nc3ccccc3)c(N)c2c1-c1ccc(OC)cc1,8.91µM*,0.0%,/,6.31µM*,?
CCOC(=O)c1noc2ncnc(N(CCC(=O)OC)c3ccccc3)c12,7.2%[46.1 µM],-26.9%,-9.8,/,/
COc1ccccc1OCC(=O)Nc1nc(-c2ccc(S(=O)(=O)N3CCOCC3)cc2)cs1,?,?,-26.5,15.8µM*,?
SMILES,LASV entry inh,FMDV antiviral,HCMV inh,HCV inhibitor,MARV entry inh
CCOC(=O)[C@]12Cc3c(cc(OC)c(OC)c3OC)[C@H]1N(CCC(=O)OC)C(=O)c1cc(OC)ccc12,/,28.2µM*,-105.2*,/,/
Cc1cccc(NC(=O)/C(C#N)=C/c2ccco2)c1,?,45.5%,8.4,/,/
CC1(C(=O)N2CCN(c3ccc([N+](=O)[O-])cc3)CC2)CC1(Cl)Cl (centres undefined),/,20µM*,?,11.2µM*,/
Cc1cccc(CSc2nc3c(cc2C#N)CN(C)CC3)c1,9.1%,3.3%,32.6,14.1µM*,5.3%
Cc1ccc(NC(=O)CCC(=O)N2Cc3ccccc3Oc3ncccc32)c(C)c1,3.5%[46.1 µM],-17.3%,4.9,/,/
Cc1nc2ccccn2c1C(=O)NC1CCCc2ccccc21 (centres undefined),/,?,-72.3*,7.08µM*,/
COc1ccc(-c2ccc3c(c2)c(-c2cccs2)c(-c2cc(OC)cc(OC)c2)n3C)cc1,/,-2.8%,-5.2,-2.7%,/
O=C(/C=C/Nc1ccc(Br)cc1F)c1ccco1,2.24µM*,10µM*,-36.8,-5.9%,1.41µM*
CC(C)CCn1c(-c2nonc2N)nc2ccccc21,-22.7%,-1.0%,?,11.2µM*,?
CN(C)c1ncc2nc(-c3cccs3)c(=O)n(C[C@H]3CCCO3)c2n1,/,21.9%,/,/,/
O=C(N/N=C/c1ccccn1)c1cc(-c2ccccc2)nc2ccccc12,/,-40.9%,9.5,10.6%,/
Clc1cccc(Cl)c1C1N2CCCN12 (centres undefined),-3.6%,-18.0%,-63.1*,6.1%,8.5%[46.1 µM]
CN1CCN(C(c2ccccc2)c2ccc(Cl)cc2)CC1 (centres undefined),/,-6.1%,-9.9,?,/
O=C(Nc1ccccc1)Nc1nnc(-c2ccccc2)o1,-3.7%,-0.9%,7.0,-1.8%,-9.3%
O=C(CSc1ncnc2c1nnn2Cc1ccccc1F)N1CCN(c2ccccc2)CC1,?,35.5µM*,-15.7,4.9%,-8.3%
COc1cc(C=O)c(Br)cc1OCc1ccc(C)cc1,6.1%,/,5.7,-21.3%,?
COc1ccc(S(=O)(=O)c2nnn(-c3ccc(C)c(Cl)c3)c2C)cc1,?,?,-19.1,/,-15.4%[46.1 µM]
O=C(COc1coc(CN2CCN(c3ccc(F)cc3)CC2)cc1=O)Nc1ccccc1,5.0%,-29.9%,-20.4,?,-10.1%
O=C(NCc1ccc(Cl)c(Cl)c1)O[C@H]1CC[C@@]23CCCN2C(=O)CCC[C@H]3[C@H]1Cc1ccccc1,/,/,-5.4,/,/
CCN1/C(=C/c2ccc3ccccc3[n+]2CC)C=Cc2ccccc21,5.62µM*,?,-104.1*,4.47µM*,3.55µM*
CCN(CC)C(=O)c1cc(-c2ccc(Cl)cc2)on1,16.5%[46.1 µM],85.6%,82.8,/,?
COc1ccc(Nc2nnc(SCC(=O)/C=C3/N(C)c4ccccc4C3(C)C)s2)cc1,14.1µM*,20µM*,-74.1*,?,?
COc1ccc(CNc2nc3ccccc3n2CCN2CCCCC2)c(OC)c1,-23.0%,-1.2%,?,-14.5%,?
O=C(CNC(=O)c1cccc(F)c1)N/N=C/c1cccs1,/,5.7%,-62.2*,9.5%,/
CC(C)OC(=O)c1c(N)n(CC2CCCO2)c2nc3ccccc3nc12 (centres undefined),6.8%,-27.8%,-22.9,-16.6%,?
